Bioassay records (PubChem)
SKN-1 block: blocks SKN-1 activity in C. elegans; 360,000 compounds, 0.49% hits; AID 624304; inhibition, % at 21.8 µM; C. elegans VP596 Pgst-4::GFP/RFP ratio, acrylamide-induced, 24 h;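 active = interference check ratio from 0.5 to 1.5 plus GFP to RFP signal ratio inhibition reaching or exceeding a fixed threshold, cut at about 30% in these data, passing the limit was not always enough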
Rev-erbA mod: Rev-erb alpha (human) modulation; P20393; Rev-erbα–FITC-DNA binding, fluorescence polarization, 90 min; activity, % at 10 µM; 370,000 compounds, 0.79% hits;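 active = activity above about 14%, limit read from the data; passing the limit was not always enough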
EP2 modulator: modulates human prostaglandin E2 receptor EP2 signaling. P43116. EP2-expressing cells, cAMP HTRF FRET, PGE2 co-stimulation. 260,000 compounds, 0.83% hits. AID 940. induction, % at 25 µM;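 active = compounds whose cAMP rise, as percent of the full-agonist control response, exceeds 60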;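 also: rat C6 glioma line stably carrying human EP2 under a CMV promoter; the protocol text gives 20 µM as final concentration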
Target sequence (P43116 whole entry, looked up): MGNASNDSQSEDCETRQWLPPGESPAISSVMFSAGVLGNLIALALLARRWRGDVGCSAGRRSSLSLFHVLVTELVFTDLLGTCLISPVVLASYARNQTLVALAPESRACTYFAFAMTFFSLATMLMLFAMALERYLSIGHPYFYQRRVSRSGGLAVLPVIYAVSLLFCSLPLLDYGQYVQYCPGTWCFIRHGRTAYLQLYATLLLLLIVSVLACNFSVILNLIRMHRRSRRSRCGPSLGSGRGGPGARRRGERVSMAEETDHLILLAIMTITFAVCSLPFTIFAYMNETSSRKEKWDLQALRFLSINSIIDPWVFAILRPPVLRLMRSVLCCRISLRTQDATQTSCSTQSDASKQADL
PG9 binder: binds the HIV-1 gp120 antibody PG9. TR-FRET gp120-PG9 antibody binding. inhibition, % at 6.7 µM. 360,000 compounds, 0.43% hits; in the data active = inhibition above about 8.5%
PGE2 EP2 inh: inhibitors of human EP2 prostaglandin E2 receptor; C6 glioma cells expressing human EP2, cAMP TR-FRET; cells stimulated with saturating PGE2; inhibition, % at 25 µM; 260,000 compounds, 0.52% hits; AID 1422;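 active = percent inhibition above 40 after rounding to a whole number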;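 also: rat C6 glioma host cells with rolipram phosphodiesterase inhibitor present; the protocol text gives 20 µM as final concentration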
RAM inhibit: yeast RAM network inhibition. S. cerevisiae dse1pr::URA3 reporter, 5-FOA growth OD615, 2 d; analog-sensitive cbk1-as2 kinase mutant strain. AID 868. inhibition, % at 50 µM. 190,000 compounds, 1.8% hits;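 active = inhibition above a set limit, 3 SD over mean compound inhibition, cut at about 8.4% in these data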;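 also: inhibition rescues growth on 5-FOA so higher OD means more RAM inhibition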
PG9 binder conf: PG9 antibody binding, confirmed; shares compounds with PG9 binder; TR-FRET PG9 antibody binding, biochemical; inhibition, % at 6.7 µM; 1,500 compounds, 90% hits; in the data active = inhibition above about 9%
PGV04 counter: binds control antibody PGV04 in PG9 binder counter-screen; shares compounds with PG9 binder; TR-FRET PGV04 antibody-gp120 binding, biochemical; inhibition, % at 6.7 µM; 1,500 compounds, 95% hits; AID 651604; in the data active = inhibition above about 9.5%
NR1D1 mod conf: confirmation of modulators of human Rev-erb alpha DNA binding. shares compounds with Rev-erbA mod. Rev-erb alpha FITC-DNA binding, fluorescence polarization, 90 min. activation, % at 25 µM. 3,000 compounds, 61% hits. AID 1259319;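 active = activation at or above a set limit, or at least 3 SD above the negative control mean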
RORg DNA counter: affects RORgamma DNA binding in a Rev-erb alpha counter-screen; shares compounds with Rev-erbA mod; purified RORgamma protein-FITC-DNA binding, fluorescence polarization; IC50, µM; 910 compounds, 8% hits; AID 1259320;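 active = Compounds whose fitted half-maximal concentration for disrupting protein-DNA binding is below 10 micromolar; the record names Rev-erb in its text, so the target is in doubt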
Each line names hits and unclear results; the compound was inactive in the other large screens (follow-up assays come after a bar, where shown). Sampled rows, rich in hits. Any-hit rate of the full collection: about 2.9%.

COc1ccc(N2C(=O)C(Cl)=C(N3CCCC(C)C3)C2=O)cc1 (stereo not drawn)	none
Cc1ccc(-c2nnc(SCC(=O)OC3CCCCC3)o2)cc1	none (no result: SKN-1 block, Rev-erbA mod, PG9 binder, RAM inhibit)
O=C(Nc1nc(-c2cc(F)ccc2F)cs1)C1=COCCO1	none (no result: EP2 modulator, PGE2 EP2 inh, RAM inhibit)
Cc1cc(C)cc(C(=O)NCc2cccnc2)c1	none (no result: SKN-1 block, Rev-erbA mod, PG9 binder, RAM inhibit)
Cc1nn(C(C)C)c(C)c1CN(CCCn1ccnc1)Cc1ccccc1Cl	none (no result: SKN-1 block, Rev-erbA mod, PG9 binder, RAM inhibit)
CC(=O)c1ccc(N2CCN(S(=O)(=O)c3ccc4c(c3)NC(=O)CC(=O)N4)CC2)cc1	PG9 binder 13 (no result: EP2 modulator, PGE2 EP2 inh, RAM inhibit) | PG9 binder conf 17 | PGV04 counter 30
CN(C)C(=O)CNc1n[nH]c(=S)[nH]c1=O	none (no result: RAM inhibit)
Cc1cc(-c2[nH]nc3c2C(c2c(F)cccc2Cl)C(C#N)=C(N)O3)c(C)s1 (stereo not drawn)	none (no result: SKN-1 block, Rev-erbA mod, PG9 binder, RAM inhibit)
COc1ccccc1N1C(=O)CC1(C#N)c1ccc(OCc2ccccc2)cc1 (stereo not drawn)	none
Cc1nc2cc(N3CCC(C)CC3)c(NC(=O)C3CC3)cc2c(=O)n1Cc1ccccc1	none (no result: SKN-1 block, Rev-erbA mod, PG9 binder, RAM inhibit)
Cn1c2ccccc2n2c(=O)cc(-c3ccccc3)c(C#N)c12	Rev-erbA mod 44, PG9 binder 9.7 (no result: RAM inhibit) | PG9 binder conf 16 | PGV04 counter 20 | NR1D1 mod conf 21
COC(=O)c1c(NC(C)=O)sc(C(=O)Nc2ccccc2F)c1C	Rev-erbA mod 26, PG9 binder 31 | PG9 binder conf 36 | PGV04 counter 45 | NR1D1 mod conf 21
Cn1c(SCC(=O)NCc2ccc3c(c2)OCO3)ncc(C(=O)Nc2ccc(F)cc2)c1=O	Rev-erbA mod 39.7, PG9 binder 21.4 (no result: EP2 modulator, PGE2 EP2 inh, RAM inhibit) | PG9 binder conf 16.1 | PGV04 counter 18.4 | NR1D1 mod conf 50.9 | RORg DNA counter inactive
Cc1ccc(C(=O)/C=C\C(=O)c2ccc(C)cc2)cc1	none
CCOc1ccc2[nH]c(=O)c(CN(Cc3cccnc3)Cc3nnnn3Cc3ccc(F)cc3)cc2c1	none (no result: SKN-1 block, Rev-erbA mod, PG9 binder, RAM inhibit)
O=c1cc(-c2ccc(O)c(O)c2)oc2ccc3ccccc3c12	none (no result: EP2 modulator, PGE2 EP2 inh, RAM inhibit)
O=c1[nH]c(SCc2nc3ccccc3c(=O)n2-c2ccccc2)nc2ccccc12	PG9 binder 13 | PG9 binder conf 22 | PGV04 counter 28
CCOC(=O)CC(=O)CSc1nc(C)cc(C)c1C#N	none
Cc1nc2ccccc2nc1CSc1nncs1	PG9 binder 9.8 | PG9 binder conf inactive | PGV04 counter inactive
O=C(CNC(=O)c1sc2ccccc2c1Cl)NCc1cccc(C(F)(F)F)c1	Rev-erbA mod 31, PG9 binder 15 (no result: EP2 modulator, PGE2 EP2 inh, RAM inhibit) | PG9 binder conf 17 | PGV04 counter 19 | NR1D1 mod conf 17
CCc1nn(CC(=O)NCc2ccc(OC)cc2)c(=O)c2cc3sc(C)cc3n12	none (no result: SKN-1 block, Rev-erbA mod, PG9 binder, PGE2 EP2 inh, RAM inhibit)
COc1ccc(-c2cc(-c3ccccc3)c(C#N)c(SCC(=O)Nc3ncc(C)s3)n2)cc1	Rev-erbA mod 25.9, PG9 binder 27.5 | PG9 binder conf inactive | PGV04 counter 10.0 | NR1D1 mod conf 42.1 | RORg DNA counter inactive
COc1cc2cc(C#N)c(SCC(=O)Nc3cc(C)on3)nc2cc1OC	Rev-erbA mod 113, PG9 binder 46 (no result: EP2 modulator, PGE2 EP2 inh, RAM inhibit) | PG9 binder conf 49 | PGV04 counter 69 | NR1D1 mod conf 75 | RORg DNA counter inactive
COc1ccc(CN(Cc2cc3cc(C)ccc3[nH]c2=O)C(=S)NC2CCCCC2)cc1	none (no result: SKN-1 block, Rev-erbA mod, PG9 binder, RAM inhibit)
Cc1ccccc1OCC(=O)Nc1ccc2c(c1)C(=O)c1ccccc1C2=O	Rev-erbA mod 272.8, PG9 binder 25.1 | PG9 binder conf 73.0 | PGV04 counter 91.4 | NR1D1 mod conf 220.8 | RORg DNA counter 6.87
CCc1nc2ccccc2c(C(=O)OCc2nc3ccccc3c(=O)[nH]2)c1C	Rev-erbA mod 32, PG9 binder 25 (no result: EP2 modulator, PGE2 EP2 inh, RAM inhibit) | PG9 binder conf 14 | PGV04 counter 17 | NR1D1 mod conf 28 | RORg DNA counter inactive
COc1ccc(-c2nnc(NC(=O)C(C)C)s2)c(OC)c1	Rev-erbA mod 38, PG9 binder 12 (no result: PGE2 EP2 inh) | PG9 binder conf 20 | PGV04 counter 30 | NR1D1 mod conf 28 | RORg DNA counter inactive
Cc1ccc(C(=O)Nc2ccc3c(c2)OCO3)cc1Cl	Rev-erbA mod 23.6, PG9 binder 21.4 (no result: EP2 modulator, PGE2 EP2 inh, RAM inhibit) | PG9 binder conf 18.1 | PGV04 counter 22.4 | NR1D1 mod conf inactive
Cc1ccc2nc(SCC(=O)Nc3ccc4sc(C)nc4c3)c(C#N)cc2c1	Rev-erbA mod 73, PG9 binder 33 | PG9 binder conf 30 | PGV04 counter 54 | NR1D1 mod conf 71 | RORg DNA counter inactive
O=C(CSc1ncn[nH]1)N1N=C2/C(=C/c3ccccc3)CCCC2C1c1ccccc1 (stereo not drawn)	none
CC(=O)Nc1cc(C(F)(F)F)ccc1Oc1cccc(Br)c1	none
COc1ccc(OCCSc2nc3ccccc3c(=O)[nH]2)cc1	Rev-erbA mod 29.2, PG9 binder 58.3 | PG9 binder conf 53.4 | PGV04 counter 65.5 | NR1D1 mod conf 21.3
Cc1cccc2cc(C#N)c(SCC(=O)NCc3cccs3)nc12	Rev-erbA mod 87, PG9 binder 42 | PG9 binder conf 50 | PGV04 counter 75 | NR1D1 mod conf 61 | RORg DNA counter inactive
CC(=O)c1cccc(NC(=O)CCc2nnc3ccc(NCc4ccc5c(c4)OCO5)nn23)c1	PG9 binder 19 (no result: EP2 modulator, PGE2 EP2 inh, RAM inhibit) | PG9 binder conf 23 | PGV04 counter 27
